Data published in PubChem BioAssay (NCI).
Compounds without any hit were thinned out: in the full panel of roughly 83,000, 20% have a hit.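 Step 1: grow cells in 96-well plates. Step 2: add test compound at a single concentration. Step 3: incubate 48 h. Step 4: record percent growth.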 Values without a mark were called inactive. Calls of active or inactive are those of the source. How the source made its calls: active means growth percent below 10; inactive means the rest.

test system: DU-145 prostate; assay: NCI-60 one-dose screen, 48 h (100 = growth as untreated, 0 = no growth, -100 = all killed); settings: 10 µM unless noted

| SMILES | growth |
| --- | --- |
| O=C(Nc1cccc(-n2cc(-c3ccncc3)c(-c3ccc(O)c(Cl)c3)n2)c1)Nc1ccc(Cl)c(C(F)(F)F)c1 | 4.68% (active) |
| CCOc1ccccc1C(=O)OCC(=O)Nc1cccc(S(=O)(=O)N(C)C)c1 | 115% |
| Cn1c(N)c(N=O)c(=O)[nH]c1=O | 112% |
| Cc1nn(-c2ccc(Br)cc2)c2nc3c(nc12)C(=O)C(=O)c1ccccc1-3 | 124% |
| Cc1nn(-c2ccccc2)c2nc(Cl)c(/C=C/C(=O)c3ccccc3)c(-c3ccccc3)c12 | 115% |
| S=C(Nc1ccc(C2=NCCN2)cc1)Nc1ccc(C2=NCCN2)cc1 | 107% |
| COc1ccc(C(=O)/C=C/c2c(Cl)nc3c(c(C)nn3-c3ccccc3)c2-c2ccc(Br)cc2)cc1 | 112% |
| O=C1c2ccccc2-c2c1nc1ccccc1[n+]2[O-] | 108% |
| Cc1c(C(N)=O)sc2c1c(=O)n(Cc1ccccc1)c1nnc(S(=O)(=O)CC(=O)Nc3ccc(Cl)cc3)n21 | 43.9% |
| OCCOc1c(Cl)cc(Cl)cc1Cl | 115% |
| O=C1Nc2ccc(F)cc2/C1=C/c1nc(-c2ccc(F)cc2)n2ccccc12 | 74.1% |
| CCOC(=O)C(C(C)=O)c1nc2sc3cc(Cl)ccc3n2c(=N)c1C#N (stereo not drawn) | 109% |
| Cc1nn(-c2ccc(Cl)cc2)c2nc3c(nc12)c(=O)oc1ccccc13 | 118% |
| Cc1nn(-c2ccccc2)c2ncc3c(c12)C(=O)N(Cc1ccccc1)C3=O | 98.9% |
| COc1cc(OC)c2cc(C(=O)O)c(=O)oc2c1 | 129% |
| Cc1c(C(N)=O)sc2ncn(Cc3ccccc3)c(=O)c12 | 113% |

| SMILES | growth |
| --- | --- |
| O=C1CN(CO)C(=O)CN1CO | 114% |
| O=C(COC(=O)[C@H](C[Se][Se]C[C@H](NC(=O)c1ccc(Br)cc1F)C(=O)OCC(=O)c1ccc(F)cc1)NC(=O)c1ccc(Br)cc1F)c1ccc(F)cc1 | -100% (active) |
| COC(=O)[C@]1(CCSC)N[C@H](c2cn(-c3ccccc3)nc2C)[C@@H]2C(=O)N(c3ccccc3)C(=O)[C@@H]21 | 119% |
| Cc1c(C(N)=O)sc2c1c(=O)n(Cc1ccccc1)c1nnc(SCC(=O)Nc3ccc(Cl)cc3)n21 | 39.5% |
| O=C1OC(c2ccc(-c3ccccc3)cc2)=C/C1=C/c1cccs1 | 103% |
| Oc1ccccc1/C=N\Nc1ccccc1 | 58.5% |
| CCCCn1c(Cc2ccc(Cl)cc2)nc2cc(OC)c(OC)cc2c1=O | 75.5% |
| Cc1[nH]n(C(N)=S)c(=O)c1N=Nc1ccc(F)c(Cl)c1 | 100% |
| Cc1cc(C)c(OC(=O)CSc2nc3ccccc3c(=O)n2CCc2ccccc2)cc1C | 110% |
| Cc1nn(-c2ccc(Cl)cc2)c2nc3c(nc12)C(=O)C(=O)c1ccccc1-3 | -22% (active) |
| O=C(c1ccccc1)c1ccccc1Cl | 108% |
| COc1cc(OC)c2sc(-c3ccc(-n4cncc4-c4ccc(N)cc4)cc3)nc2c1 | 80.3% |
| O=C(CSc1nc2c(n1Nc1ccccc1)-c1ccccc1SC2)Nc1nc(-c2ccc(Cl)cc2)cs1 | 73.5% |
| CN=C(NC)N/N=C(C)\C=N\NC(=NC)NC | 109% |
| N#Cc1c(N2CCOCC2)nc2sc3cc(Cl)ccc3n2c1=N | 110% |

test system: K-562 leukemia; assay: as above; settings: 10 µM unless noted

| SMILES | growth |
| --- | --- |
| O=C(Nc1cccc(-n2cc(-c3ccncc3)c(-c3ccc(O)c(Cl)c3)n2)c1)Nc1ccc(Cl)c(C(F)(F)F)c1 | 4.8% (active) |
| CCOc1ccccc1C(=O)OCC(=O)Nc1cccc(S(=O)(=O)N(C)C)c1 | 104% |
| Cn1c(N)c(N=O)c(=O)[nH]c1=O | 93.3% |
| S=C(Nc1ccc(C2=NCCN2)cc1)Nc1ccc(C2=NCCN2)cc1 | 91.4% |
| O=C1Nc2ccc(F)cc2/C1=C/c1nc(-c2ccc(F)cc2)n2ccccc12 | 106% |
| CCOC(=O)C(C(C)=O)c1nc2sc3cc(Cl)ccc3n2c(=N)c1C#N (stereo not drawn) | 87.4% |
| OC(CCC(O)(c1ccccc1)c1ccccc1)(c1ccccc1)c1ccccc1 | 5.52% (active) |
| S=C(c1ccccc1)N1CCN(c2cccc(Cl)c2)CC1 | 54.8% |
| COc1cc(OC)c2cc(C(=O)O)c(=O)oc2c1 | 95.1% |
| Cc1c(C(N)=O)sc2ncn(Cc3ccccc3)c(=O)c12 | 97.1% |
| O=C(COC(=O)[C@H](C[Se][Se]C[C@H](NC(=O)c1ccc(Br)cc1F)C(=O)OCC(=O)c1ccc(F)cc1)NC(=O)c1ccc(Br)cc1F)c1ccc(F)cc1 | -1.8% (active) |
| CCOC(=O)C1C(=O)OC2CCCCC21 (stereo not drawn) | 102% |
| O=C1OC(c2ccc(-c3ccccc3)cc2)=C/C1=C/c1cccs1 | 87.8% |
| CCCCn1c(Cc2ccc(Cl)cc2)nc2cc(OC)c(OC)cc2c1=O | 40.3% |
| Cn1[nH]cc(/C=N/C(N)=O)c1=O | 103% |
| Cc1[nH]n(C(N)=S)c(=O)c1N=Nc1ccc(F)c(Cl)c1 | 95.3% |
| NC(=O)SCC(=O)Nc1ccccc1-c1ccccc1 | 103% |
| O=C(c1ccccc1)c1ccccc1Cl | 100% |
| COc1cc(OC)c2sc(-c3ccc(-n4cncc4-c4ccc(N)cc4)cc3)nc2c1 | 59.9% |
| O=C(CSc1nc2c(n1Nc1ccccc1)-c1ccccc1SC2)Nc1nc(-c2ccc(Cl)cc2)cs1 | 78% |
| OC(Cc1cccnc1)c1ccccc1 (stereo not drawn) | 101% |
| N#Cc1c(N2CCOCC2)nc2sc3cc(Cl)ccc3n2c1=N | 106% |
